# Data published in PubChem BioAssay (NCATS).
# Inconclusive results are not listed. Calls of active or inactive are those of the source. Calls come from the whole dose curve; as a rule, active = well fitted curve in the direction sought with a large enough effect; inconclusive = small, poorly fitted or top-dose-only effect, or another doubt; inactive = no such curve, though single readings can be large; an effect the other way counts as inactive or inconclusive.
# Key:
# [1] = qHTS of pediatric cancer cell lines to identify multiple opportunities for drug repurposing: Confirmatory screen for TC32 cells (AID 1347118);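 note: cells exposed to compound for 48 h before the read; nearly all actives have a fitted effect of over 65% in size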; note: potency is the fitted concentration of half-maximal effect
# Outline: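 Luminescent ATP read-out (CellTiter-Glo) of metabolically active TC32 cells after 48 h exposure. Concentration-response curves came from 11-point (MIPE, 0.78 nM–46 µM) or 8-point (NPC, 0.59 nM–46 µM) primary titrations; follow-up used 11 points.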
# [2] = qHTS of pediatric cancer cell lines to identify multiple opportunities for drug repurposing: Confirmatory screen for MG 63 (6-TG R) cells (AID 1347119); note: nearly all actives have a fitted effect of over 55% in size; note: potency is the fitted concentration of half-maximal effect
# Outline: (§1)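 Cells (500-1,000/well) rested 5 h, then received compounds for 48 h; metabolically active cells were measured by CellTiter-Glo luminescence. Final concentrations spanned up to 46 µM (MIPE, 11-point) or 0.59 nM-46 µM (NPC, 8-point) in primary screens, 11-point in follow-ups.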
# [3] = qHTS of pediatric cancer cell lines to identify multiple opportunities for drug repurposing: Confirmatory screen for Rh18 cells (AID 1347125); note: nearly all actives have a fitted effect of over 55% in size; note: potency is the fitted concentration of half-maximal effect
# Outline: as §1
# [4] = qHTS of pediatric cancer cell lines to identify multiple opportunities for drug repurposing: Confirmatory screen for Saos-2 cells (AID 1347127); note: nearly all actives have a fitted effect of over 60% in size; note: potency is the fitted concentration of half-maximal effect
# Outline: as §1
# [5] = qHTS of pediatric cancer cell lines to identify multiple opportunities for drug repurposing: Confirmatory screen for OHS-50 cells (AID 1347128);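 note: compound exposure lasted 48 h at 37 degrees C; nearly all actives have a fitted effect of over 55% in size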; note: potency is the fitted concentration of half-maximal effect
# Outline: as §1
# [6] = qHTS of pediatric cancer cell lines to identify multiple opportunities for drug repurposing: Confirmatory screen for SK-N-SH cells (AID 1347129);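 note: cells exposed to compound for 48 h before viability read; nearly all actives have a fitted effect of over 60% in size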; note: potency is the fitted concentration of half-maximal effect
# Outline: as §1
# [7] = tested on: Zika virus NS2B-NS3 protease; assay: Primary screen GU AMC qHTS for Zika virus inhibitors (AID 1347154); note: nearly all actives have a fitted effect of over 70% in size
# Outline: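 Fluorogenic AMC-substrate cleavage by noncovalent NS2B-NS3 protease complex (25 nM, pH 8.0 Tris buffer with Tween 20) followed for 15 minutes at room temperature (~20% conversion). Percent inhibition from ex340/em450 signal change, fitted by 4-parameter Hill equation.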
# [8] = tested on: Zika virus NS2B-NS3 protease (unlinked complex); assay: Primary screen GU Rhodamine qHTS for Zika virus inhibitors: Unlinked NS2B-NS3 protease assay (AID 1347159); note: nearly all actives have a fitted effect of over 60% in size
# Outline: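 Percent inhibition came from the 15-min rise in Rhodamine110 fluorescence (1.5 microM substrate, ~15% conversion), normalized to no-inhibitor and no-enzyme wells and Hill-fitted. Unlinked protease, 25 nM, pH 8.0 Tris buffer; compounds up to 114 microM, 15-min preincubation.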
# [9] = qHTS of pediatric cancer cell lines to identify multiple opportunities for drug repurposing: Confirmatory screen for control Hh wild type fibroblast cells (AID 1347121); note: nearly all actives have a fitted effect of over 70% in size; note: potency is the fitted concentration of half-maximal effect
# Outline: as §1
# [10] = qHTS of pediatric cancer cell lines to identify multiple opportunities for drug repurposing: Confirmatory screen for Rh41 cells (AID 1347123);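 note: 48 h compound exposure; nearly all actives have a fitted effect of over 60% in size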; note: potency is the fitted concentration of half-maximal effect
# Outline: as §1
# [11] = qHTS of pediatric cancer cell lines to identify multiple opportunities for drug repurposing: Confirmatory screen for RD cells (AID 1347124);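 note: cells exposed to compound for 48 h before viability readout; nearly all actives have a fitted effect of over 65% in size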; note: potency is the fitted concentration of half-maximal effect
# Outline: as §1
# [12] = qHTS of pediatric cancer cell lines to identify multiple opportunities for drug repurposing: Confirmatory screen for Rh30 cells (AID 1347126); note: nearly all actives have a fitted effect of over 55% in size; note: potency is the fitted concentration of half-maximal effect
# Outline: as §1
# [13] = qHTS of pediatric cancer cell lines to identify multiple opportunities for drug repurposing: Confirmatory screen for U-2 OS cells (AID 1347122); note: nearly all actives have a fitted effect of over 65% in size; note: potency is the fitted concentration of half-maximal effect
# Outline: as §1
Compound,Potency [1],Potency [2],Potency [3],Potency [4],Potency [5],Potency [6],Potency [7],Potency [8],Potency [9],Potency [10],Potency [11],Potency [12],Potency [13]
CC(C)(O)c1cc2nc(-c3cnc(N)nc3)nc(N3CCOCC3)c2s1,0.827 µM (active),0.369 µM (active),1.65 µM (active),1.65 µM (active),2.93 µM (active),0.935 µM (active),inactive,inactive,,,,,
COc1cc(=C2C=c3ccccc3=N2)[nH]c1=Cc1[nH]c(C)cc1C,7.37 µM (active),,,8.27 µM (active),,1.24 µM (active),inactive,,,,,,
Cc1cc(Nc2cc(NC(=O)c3c(Cl)cccc3Cl)ccn2)nc(N)n1,0.827 µM (active),,,1.31 µM (active),0.369 µM (active),13.6 µM (active),inactive,,20.8 µM (active),0.269 µM (active),inactive,24 µM (active),
Cc1cc(Nc2cc(N3CCN(C)CC3)nc(Sc3ccc(NC(=O)C4CC4)cc3)n2)n[nH]1,,2.61 µM (active),,16.5 µM (active),9.27 µM (active),11.8 µM (active),inactive,inactive,inactive,9.27 µM (active),,5.85 µM (active),9.27 µM (active)
CC(NCc1ccc2c(c1)nc(NC(=O)c1ccc(-c3cn[nH]c3)s1)n2CC(C)(C)O)C(C)(C)C (stereo not drawn),,1.31 µM (active),2.61 µM (active),0.928 µM (active),0.827 µM (active),0.833 µM (active),,,7.37 µM (active),0.737 µM (active),0.928 µM (active),0.657 µM (active),0.928 µM (active)
C[C@@H](Oc1cc(-c2cnn(C3CCNCC3)c2)cnc1N)c1c(Cl)ccc(F)c1Cl,4.65 µM (active),13.1 µM (active),18.5 µM (active),13.1 µM (active),,7.43 µM (active),inactive,inactive,,,,,
Cc1cnc(-c2cnc(NCCNc3ccc(C#N)cn3)nc2-c2ccc(Cl)cc2Cl)[nH]1,,0.737 µM (active),inactive,inactive,,,inactive,,inactive,,inactive,,inactive
CC=C1NC(=O)[C@H]2CSSCCC=C[C@H](CC(=O)N[C@H](C(C)C)C(=O)N2)OC(=O)[C@H](C(C)C)NC1=O,14.7 µM (active),,inactive,,inactive,inactive,inactive,,inactive,inactive,,,inactive
Cc1ccc(C(N)=O)cc1Nc1nccc(-c2cn(C(C)C)c3cnccc23)n1,,inactive,,21.4 µM (active),12 µM (active),6.79 µM (active),inactive,inactive,inactive,13.5 µM (active),,,15.1 µM (active)
CN1CCN(c2cc(C(=O)Nc3ccc4c(c3)-c3c(c(C(N)=O)nn3-c3ccc(F)cc3)CC4)c(Cl)cn2)CC1,20.8 µM (active),,26.1 µM (active),,,20.9 µM (active),inactive,,,14.7 µM (active),,,
O=C(Nc1cn[nH]c1-c1nc2ccc(CN3CCOCC3)cc2[nH]1)NC1CC1,,inactive,inactive,inactive,,inactive,inactive,inactive,inactive,inactive,inactive,inactive,inactive
CC[C@@]1(O)C(=O)OCc2c1cc1n(c2=O)Cc2cc3cc(O)ccc3nc2-1,0.0131 µM (active),0.0657 µM (active),0.657 µM (active),0.0465 µM (active),0.0928 µM (active),1.87 µM (active),,,,,,0.585 µM (active),
Cc1c(NC(=O)OC[C@@H]2COCCN2)cn2ncnc(Nc3ccc4c(cnn4Cc4cccc(F)c4)c3)c12,,inactive,,inactive,,,inactive,inactive,inactive,16.5 µM (active),inactive,,20.8 µM (active)
COC(=O)Nc1ccc(-c2nc(N3CCOCC3)c3cnn(C4CCN(Cc5cccnc5)CC4)c3n2)cc1,1.31 µM (active),1.85 µM (active),,,,14.8 µM (active),inactive,inactive,,1.31 µM (active),,,
CC(C)(C)NC(=O)[C@H]1CN(Cc2cccnc2)CCN1C[C@@H](O)C[C@@H](Cc1ccccc1)C(=O)N[C@H]1c2ccccc2C[C@H]1O,,23.3 µM (active),inactive,,,inactive,inactive,,inactive,20.8 µM (active),inactive,,23.3 µM (active)
CC(C)c1cc(-c2n[nH]c(=O)n2-c2ccc3c(ccn3C)c2)c(O)cc1O,inactive,,,,,inactive,,inactive,inactive,,,,
Cc1nc2cnc3ccc(C#Cc4cccnc4)cc3c2n1-c1ccc(C(C)(C)C#N)cc1,0.676 µM (active),,1.91 µM (active),5.37 µM (active),3.39 µM (active),2.15 µM (active),inactive,,,0.851 µM (active),12 µM (active),1.35 µM (active),
Cn1c2ccccc2c2c3c(c4c5ccccc5n(CCC#N)c4c21)CNC3=O,4.14 µM (active),,inactive,9.27 µM (active),,14.8 µM (active),inactive,,inactive,29.3 µM (active),,,3.69 µM (active)
